Source: PubChem BioAssay AID493011 (Sanford-Burnham Center for Chemical Genomics, 2011)
The whole screen tested about 330,000 compounds, of which about 1,400 (0.42%) were called active.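 Rule for the calls: active = at least 40% inhibition at 20 µM here, with at most 30% in a related deaminase screen; inactive = the rest.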 The full list was thinned out, with actives kept by preference.

Target: DNA dC->dU-editing enzyme APOBEC-3A (Homo sapiens) (UniProt P31941)
Test: blockers of A3A cytidine deamination on DNA – biochemical, FAM/TAMRA oligo cleavage fluorescence, selectivity assay for APOBEC3G inhibitor project, primary screen (AID 493011);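 note: plate controls were A3A with DMSO for no effect and wells lacking A3A enzyme for full effect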
Conditions: recombinant A3A, FAM/TAMRA ssDNA deamination fluorescence; at 20 µM; stronger effect = higher value

Sequence of DNA dC->dU-editing enzyme APOBEC-3A (Homo sapiens) (P31941 whole entry, looked up): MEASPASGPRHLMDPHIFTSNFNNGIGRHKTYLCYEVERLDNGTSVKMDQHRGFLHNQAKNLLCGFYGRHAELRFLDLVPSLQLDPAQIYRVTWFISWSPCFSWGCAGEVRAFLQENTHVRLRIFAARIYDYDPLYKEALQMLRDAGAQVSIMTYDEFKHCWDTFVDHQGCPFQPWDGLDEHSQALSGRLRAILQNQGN

Question: For `NC(=O)c1ncc(C(F)(F)F)cc1Oc1ccc(F)cc1`, which inhibition is on record?
Answer: 2.03% (inactive)

Question: `Cc1ccc(C(=O)NC(=S)Nc2ccc3[nH]c(=O)[nH]c3c2)cc1C` was tested. Which inhibition did it give?
Answer: -1.4% (inactive)

Question: For `O=C(COC(=O)/C=C/c1ccc(Br)o1)Nc1cccc(S(=O)(=O)N2CCOCC2)c1`, which inhibition is on record?
Answer: 16.5% (inactive)

Question: For `CS(=O)(=O)c1ccc2c(c1)SC1=NC(=O)/C(=C/c3ccco3)C(=N)N12`, which inhibition is on record?
Answer: 41.6% (active)

Question: `Cc1nnc(CN(C)Cc2cn[nH]c2-c2ccc(-c3ccccc3)cc2)o1` was tested. Which inhibition did it give?
Answer: 1.98% (inactive)

Question: How did the inhibition turn out when `COCCCn1c(SCC(=O)Nc2ccccc2)nnc1-c1ccncc1` was run?
Answer: 0.275% (inactive)

Question: `Cc1c(NC(=O)C(C)Oc2cccc(Cl)c2)c(=O)n(-c2ccccc2)n1C` (stereo not drawn) was tested. Which inhibition did it give?
Answer: 2.72% (inactive)

Question: With `C/C(=N\NC(=O)C1(C)CC1(Br)Br)c1ccc(C)cc1C` (stereo not drawn) as the molecule, how does the inhibition read?
Answer: 3.9% (inactive)

Question: With `CCCCNC(=O)CSc1nc2ccc(NC(=O)CSc3nnc(N)s3)cc2s1` as the molecule, how does the inhibition read?
Answer: 75.7% (active)

Question: How did the inhibition turn out when `COc1ccc(Cc2cc(-c3ccc(F)cc3)n[nH]c2=O)cc1` was run?
Answer: -4.85% (inactive)

Question: Which inhibition does the source give for `CCCc1nnc(SCC(=O)N2C(C)CCCC2C)n1CC` (stereo not drawn) here?
Answer: 0.831% (inactive)

Question: With `CCOC(=O)c1ccc(NC(=O)Cn2cnc3cc(C)c(C)cc32)cc1` as the molecule, how does the inhibition read?
Answer: 3.16% (inactive)

Question: For `CCCn1c(SCC(=O)N2CCc3ccccc32)nnc1-c1ccncc1`, which inhibition is on record?
Answer: -1.68% (inactive)

Question: `CCNC(=O)COC(=O)CCNC(=O)c1cccc(C)c1` was tested. Which inhibition did it give?
Answer: 82.3% (active)

Question: `COc1ccc(CNc2nnnn2C)cc1` was tested. Which inhibition did it give?
Answer: 63.5% (active)

Question: `CN(C)C(=O)Cn1c(=O)n(S(=O)(=O)c2ccccc2)c2ccccc21` was tested. Which inhibition did it give?
Answer: 0.322% (inactive)

Question: `CC(O)C(NS(=O)(=O)c1ccc(Cl)cc1)C(=O)OCc1cc([N+](=O)[O-])cc2c1OCOC2` (stereo not drawn) was tested. Which inhibition did it give?
Answer: -3.62% (inactive)

Question: `CCc1ccc(OCC(O)CN2CCN(CCO)CC2)cc1` (stereo not drawn) was tested. Which inhibition did it give?
Answer: -7.28% (inactive)

Question: `COc1ccccc1CNC(=O)COC(=O)c1sc(C)nc1C` was tested. Which inhibition did it give?
Answer: -1.57% (inactive)

Question: For `COc1ccc(CN(C)C(=O)c2cc(-c3ccc(C)cc3C)nc3ccccc23)c(OC)c1OC`, which inhibition is on record?
Answer: -0.735% (inactive)

Question: `COC(=O)C1=C(C)N(Cc2ccccc2)C(=NCCCOC(C)C)N[C@H]1c1ccccc1` was tested. Which inhibition did it give?
Answer: 45.5% (active)

Question: With `CCC(C)c1ccc(NC(=S)N2CCCC2)cc1` (stereo not drawn) as the molecule, how does the inhibition read?
Answer: -3.82% (inactive)

Question: With `CCCCN(C(=O)c1ccc2ccccc2c1)c1c(N)n(CCCC)c(=O)[nH]c1=O` as the molecule, how does the inhibition read?
Answer: -4.05% (inactive)

Question: How did the inhibition turn out when `O=C(N/N=C\c1cc(Br)c(Br)o1)C1COc2ccccc2O1` (stereo not drawn) was run?
Answer: 13.8% (inactive)

Question: How did the inhibition turn out when `Cc1cnc(C(=O)OCC(=O)NCCCc2ccccc2)cn1` was run?
Answer: -5.14% (inactive)

Question: How did the inhibition turn out when `CN1C(C(=O)NCC2CC2)CC2Cn3c(nc4ccccc43)C21` (stereo not drawn) was run?
Answer: -2.77% (inactive)

Question: `O=C(Nc1ccc(Cl)cc1)Nc1ccc(Oc2cccnc2)nc1` was tested. Which inhibition did it give?
Answer: -3.23% (inactive)

Question: `CC(CNC(=O)c1ccc(Br)o1)NC(=O)c1ccc(Br)o1` (stereo not drawn) was tested. Which inhibition did it give?
Answer: 2.21% (inactive)

Question: `CC(Oc1ccc(F)cc1)C(=O)Nc1cc(S(=O)(=O)N2CCOCC2)ccc1N1CCN(C)CC1` (stereo not drawn) was tested. Which inhibition did it give?
Answer: 63.9% (active)

Question: With `O=[N+]([O-])c1cc(S(=O)(=O)N2CCCC2)ccc1NN=C1CCCC1` as the molecule, how does the inhibition read?
Answer: -1.16% (inactive)

Question: For `CCn1c(=O)c(=O)[nH]c2c(=O)oc3ccc(S(=O)(=O)Nc4ccc(OC)cc4)cc3c21`, which inhibition is on record?
Answer: -3.37% (inactive)

Question: `CC(Oc1ccc(F)cc1)C(=O)N1CCN(c2ncccn2)CC1` (stereo not drawn) was tested. Which inhibition did it give?
Answer: 3.53% (inactive)

Question: `COc1ccc(NC(=O)C(NC(C)=O)C(=O)NCc2ccccc2Cl)cc1` (stereo not drawn) was tested. Which inhibition did it give?
Answer: -1.84% (inactive)

Question: With `CCN(CC)S(=O)(=O)c1ccc(N2CCOCC2)c(NC(=O)C(C)Oc2ccc(F)cc2)c1` (stereo not drawn) as the molecule, how does the inhibition read?
Answer: -2.06% (inactive)

Question: For `CC1CN(C2CCN(C(=O)COc3ccccc3)CC2)CC(C)O1` (stereo not drawn), which inhibition is on record?
Answer: -6.23% (inactive)

Question: For `CC(C)(CSc1nncn1/N=C/c1ccco1)NS(=O)(=O)c1ccc(Cl)cc1`, which inhibition is on record?
Answer: 5.18% (inactive)

Question: For `CCOc1c(OC)cccc1C(=O)NCC1(c2ccccc2)CCCC1`, which inhibition is on record?
Answer: -3.19% (inactive)

Question: For `Cc1ccc(-c2nc(C#N)c(NCCCn3ccnc3)o2)cc1`, which inhibition is on record?
Answer: 0.374% (inactive)

Question: `COc1c(C(=O)N2CCCC2)ccc2ccccc12` was tested. Which inhibition did it give?
Answer: 1.55% (inactive)

Question: With `Cc1ccc(-c2ccc(=O)n(CC(=O)NCCCN3CCCCC3)n2)cc1` as the molecule, how does the inhibition read?
Answer: -1.5% (inactive)

Question: For `S=C(Nc1cccnc1)Nc1ccccn1`, which inhibition is on record?
Answer: 63.4% (active)

Question: Which inhibition does the source give for `CC(/C=C/c1ccccc1)=N\NC(=O)C1CC1(C)c1ccccc1` (stereo not drawn) here?
Answer: 59.5% (active)

Question: How did the inhibition turn out when `CN(CCOc1ccc(Br)cc1)CC(=O)Nc1cccc(S(=O)(=O)NC2=NCCC2)c1` was run?
Answer: -4.16% (inactive)

Question: How did the inhibition turn out when `O=C(N/N=C\c1cccnc1)c1cc(-c2ccccc2)nc2c(Cl)cccc12` was run?
Answer: 43.3% (active)

Question: Which inhibition does the source give for `O=C(CSc1nccc(=O)[nH]1)Nc1ccc(N2CCOCC2)c(Cl)c1` here?
Answer: 50% (active)

Question: Which inhibition does the source give for `CCN(C(=O)COc1cccnc1[N+](=O)[O-])C1CCS(=O)(=O)C1` (stereo not drawn) here?
Answer: 0.474% (inactive)

Question: How did the inhibition turn out when `NS(=O)(=O)c1cc(C(=O)OCC(=O)NNC(=O)c2ccccc2)ccc1Cl` was run?
Answer: 76% (active)

Question: Which inhibition does the source give for `COc1ccc(-c2ocnc2C(=O)Nc2ccc3c(c2)CCC3)cc1` here?
Answer: -0.367% (inactive)
